Compound activity: PubChem BioAssay, National Center for Advancing Translational Sciences (NCATS)
Sfp inh = qHTS Assay for Inhibitors of Bacillus subtilis Sfp phosphopantetheinyl transferase (PPTase) | 4'-phosphopantetheinyl transferase ffp (Bacillus subtilis), Q9F4F7 | Biochemical Sfp PPTase activity, qHTS | Potency, µM, without a hit: largest response in the series, negative = inhibition, hits mostly inhibitors | 310,000 tested, 3.5% active | AID 1490, 2009;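 further: the enzyme is Sfp with the accession as filed and its product quenches rhodamine fluorescence; 0% = enzyme reaction without inhibitor and -100% = no enzyme wells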
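Fluorescence-quenching assay: 15 nM Sfp-PPTase preincubated 15 min at room temperature with compound, then 5 uM rhodamine-CoA and 12.5 uM BHQ-2-labelled YbbR peptide added. Fluorescence (ex 525/em 598 nm) read at start and after 30 min; difference gives rate.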
G9a inh = qHTS Assay for Inhibitors of Histone Lysine Methyltransferase G9a; Histone-lysine N-methyltransferase EHMT2 (Homo sapiens), Q96KQ7; 350,000 tested, 8.8% active; G9a H3K9 monomethylation, AlphaScreen, 2 h; Potency, µM (series often up to 102 µM), for the others: at the top dose activity, negative = inhibition, hits mostly inhibitors; further: on the % scale 0 is the no-effect control and ±100 the full control effect; nearly all actives have a fitted effect of over 75% in size
Target sequence (Q96KQ7 913-1193 limits assumed): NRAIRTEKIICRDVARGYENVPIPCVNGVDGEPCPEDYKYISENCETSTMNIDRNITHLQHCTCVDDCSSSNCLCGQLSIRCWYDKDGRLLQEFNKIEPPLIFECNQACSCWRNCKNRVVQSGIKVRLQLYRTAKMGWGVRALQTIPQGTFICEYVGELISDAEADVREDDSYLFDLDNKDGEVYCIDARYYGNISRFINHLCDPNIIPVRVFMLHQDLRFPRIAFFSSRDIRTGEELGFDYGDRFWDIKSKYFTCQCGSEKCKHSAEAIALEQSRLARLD
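G9a (20 nM) preincubated 15 min RT with compounds, then 500 nM biotinylated H3K9 peptide and 20 uM SAM added; 2 h RT reaction. Monomethyl-H3K9 product detected by AlphaScreen with anti-H3K9me1 antibody, streptavidin donor and anti-rabbit IgG acceptor beads.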
JMJD2A Tudor = qHTS Assay for Inhibitors of JMJD2A-Tudor Domain; AlphaScreen JMJD2A-Tudor / H3K4me3 peptide binding; Potency, µM (titrated, usually from 114 µM), for inactives: at the highest dose activity change, negative = inhibition, actives largely listed as inhibitors; 390,000 tested, 4.4% active; AID 504339, 2011; further: on the % scale 0 is the no-effect control and ±100 the full control effect; nearly all actives have a fitted effect of over 50% in size
PLK1 PBD inh = qHTS for Inhibitors of PLK1-PDB (polo-like kinase 1 - polo-box domain): Primary Screen | Serine/threonine-protein kinase PLK1 (Homo sapiens), P53350 | Potency, µM, for the others: max response, negative = inhibition, most hits filed as inhibitors | Plk1 PBD binding of FITC phosphopeptide, fluorescence polarization | 360,000 tested, 2.8% active; further: series mostly up to about 57 µM; on the % scale 0 is the no-effect control and ±100 the full control effect; nearly all actives have a fitted effect of over 65% in size
BAZ2B inh = qHTS Assay for Inhibitors of BAZ2B. Bromodomain adjacent to zinc finger domain protein 2B (Homo sapiens), Q9UIF8. AlphaScreen BAZ2B-H3K14Ac peptide displacement. Potency, µM (series often up to 114 µM), without a hit: at the highest dose activity change, negative = inhibition, most hits filed as inhibitors. 360,000 tested, 4.4% active; further: on the % scale 0 is the no-effect control and ±100 the full control effect; nearly all actives have a fitted effect of over 60% in size
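AlphaScreen displacement of biotin-H3(5-23)K14Ac peptide (50 nM final) from BAZ2B (50 nM final) in PBS pH 7.4, 0.01% Tween-20; complex preformed 30 min RT, then compounds (top 110 uM) 30 min RT, beads 20 min dark.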
HP1b binding inh = HTS for Inhibitors of HP1-beta Chromodomain Interactions with Methylated Histone Tails; Chromobox protein homolog 1 (Homo sapiens), P83916; AlphaScreen HP1-beta / biotin-H3K9me3 peptide binding; Potency, µM (series often up to 114 µM), for inactives: at the highest dose activity change, negative = inhibition, actives largely listed as inhibitors; 390,000 tested, 0.56% active; AID 540317, 2011; further: nearly all actives have a fitted effect of over 70% in size
Target sequence (P83916 whole entry, looked up): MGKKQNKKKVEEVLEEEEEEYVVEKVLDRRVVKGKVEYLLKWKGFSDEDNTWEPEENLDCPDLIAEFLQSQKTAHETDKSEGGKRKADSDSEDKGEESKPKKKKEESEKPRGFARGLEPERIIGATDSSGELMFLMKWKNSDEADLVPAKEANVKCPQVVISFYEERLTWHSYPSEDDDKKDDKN
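AlphaScreen: HP1-beta (50 nM) preformed 30 min with biotin-H3(1-18)K9me3 peptide (50 nM) in PBS pH 7.4, 0.01% Tween-20. Compound added for 30 min at RT, then streptavidin donor/nickel chelate acceptor beads (10 ug/mL) for 30 min.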
Starred values were filed as active, the others as inactive; ? = inconclusive; / = no result shown; [ ] = another dose, or the depositor's remark. Sampled rows, rich in hits. Any-hit rate of the full collection: about 12%. The call rests on the fitted dose curve; in most records, active means well fitted curve in the direction sought with a large enough effect; inconclusive means small, poorly fitted or top-dose-only effect, or another doubt; inactive means no such curve, though single readings can be large; an effect the other way counts as inactive or inconclusive. Potency means the concentration at half of the fitted maximal effect.

SMILES	Sfp inh	G9a inh	JMJD2A Tudor	PLK1 PBD inh	BAZ2B inh	HP1b binding inh
Cc1ccc(S(=O)(=O)NN=C2C(=O)C3CCC2C3Cl)cc1 (stereo not given)	/	/	?	-4%	/	49%
Clc1ccc(-c2nc3ccncc3[nH]2)cc1	?	?	-9%	8.4µM*	-6%	5%
Cc1sc(NC(=O)c2cc(-c3ccccc3)nc3ccccc23)c(C(N)=O)c1C	-12%	15%[59 µM]	-14%	-2%	-29%	19%
Nc1[nH]nc2c1NN(c1ccc(Cl)cc1Cl)N2	-7%	?	-24%	-5%	25µM*	0%
Cc1nnc2n(c1=O)N=C(c1ccc(Cl)cc1)CS2	?	71µM*	-10%	?	-5%	10%
COc1cc(C2C(C(=O)c3ccc(C)o3)=C(O)C(=O)N2Cc2ccccc2)ccc1O (stereo not given)	/	45µM*	?	-9%	-36%	-11%
COC(=O)c1ccc(NC(=S)NC2CCCCC2)cc1	6%	/	-11%	-7%	-2%	23%
CC(C(=O)NC1C=CS(=O)(=O)C1)N1C(=O)/C(=C/c2ccc(Cl)cc2)SC1=S (stereo not given)	?	/	?	?	22µM*	-26%
COc1ccc(/C=C/c2nc(S(=O)(=O)c3ccccc3)c(N(C)C)o2)cc1OC	-6%	9%[0.501 µM]	-5%	-6%	?	5%[57 µM]
COC(=O)CCCCC1SCC2NC(=O)NC21O (stereo not given)	20%	8.9µM*	0.89µM*	?	2.2µM*	-95%
O=C(N/N=C/c1cc(Br)cc(Br)c1O)c1cccc(N2CCCC2=O)c1	9%	4%	89µM*	22%	?	35%
O=C(Nc1cc(Cl)ccc1Cl)c1cc([N+](=O)[O-])cc(Br)c1O	/	/	56µM*	/	/	-23%
COc1ccc(/C=N/N2CCN(c3ccccc3OC)CC2)cc1Br	-8%	3%[0.501 µM]	?	-2%	40µM*	-13%
Cc1ccccc1C(=O)NCC(=O)OCC(=O)NC(C)C1CC2CCC1C2 (stereo not given)	/	20%[59 µM]	1%	-1%	5%	25%
CC1(C)CC[C@]2(C)CC[C@@]3(C)C(=CCC4[C@@]5(C)CCC(O)C(C)(C)C5CC[C@@]43C)C2C1 (stereo not given in full)	-1%	-12%[2.33 µM]	/	/	/	/
O=C(O)CSc1cc(NS(=O)(=O)c2cccc([N+](=O)[O-])c2)c2ccccc2c1O	2.8µM*	2.5µM*	-35%[11.4 µM]	1.5µM*	?	10µM*
COc1ccc(/C=C2\SC(=O)N(CC(=O)Nc3cccnc3)C2=O)cc1OC	45µM*	?	-17%	-16%	-16%	61%
COc1ccc(NC(=O)c2cn(C)c(=O)c3cc(OC)c(OC)cc23)cc1OC	10%	16%	-18%	-10%	-17%	26%
O=c1[nH]c2cc3c(cc2cc1CN(CCc1ccccc1)Cc1nnnn1CC1CCCO1)OCO3 (stereo not given)	56µM*	?	-7%	-8%	-22%	26%
COc1ccccc1C(=O)CN1C(=O)NC2(CCCc3ccccc32)C1=O (stereo not given)	/	/	-22%	-14%	/	-6%
CCNC(=O)CCS(=O)(=O)c1ccc2ccccc2c1	?	7.1µM*	-3%	-26%	-4%	19%
Cc1ccc2c(c1)c1c(n2CC(O)CN2CCCCCC2)CCCC1 (stereo not given)	-2%	?	?	-20%	35µM*	?
CC(C)Cc1nnc(NC(=O)CS(=O)(=O)Cc2ccccc2)s1	-16%	8.9µM*	-18%	24µM*	-22%	-5%
O=C(Cn1ncn2c(cc3ccccc32)c1=O)NCc1ccc(F)cc1	/	-1%[59 µM]	-3%	/	1%	38%
CC1CC(C)CN(S(=O)(=O)CCNC(=O)c2ccccc2)C1 (stereo not given)	/	-31%	-11%	-9%	6%	13%
SMILES	Sfp inh	G9a inh	JMJD2A Tudor	PLK1 PBD inh	BAZ2B inh	HP1b binding inh
N#CC1=CN(Cc2ccccc2)C=C(/C=N/Nc2ccccc2)C1	-21%	3.5µM*	?	-12%	-35%	1%
COc1ccc(NC(=O)CC2C(=O)N(c3cccc(OC)c3)C(=O)N2Cc2ccc3c(c2)OCO3)cc1 (stereo not given)	/	-7%[59 µM]	-23%	/	-7%	10%
O=C(NCC(c1cccs1)S(=O)(=O)c1cccs1)c1cccc(F)c1 (stereo not given)	/	-3%[59 µM]	6%	/	0%	7%
CC(C)NC(=O)N1CCCC2(CCN(C(=O)c3ccncc3)CC2)C1	12%	-8%[12.7 µM]	/	/	/	/
Cc1c(C(=O)Oc2cccc3cccnc23)cccc1[N+](=O)[O-]	-19%	?	45µM*	-14%	14µM*	?
COc1cccc(CNc2cc(C)nc3nc(-c4ccc(C)cc4)nn23)c1	/	12%[59 µM]	-19%	/	-2%	15%[57 µM]
CCOC(=O)c1c(NC(=S)Nc2ccccc2)sc2c1CC(C)(C)SC2	-21%	40µM*	-29%	?	?	-8%
COC(=O)C(CC(=O)O)NCc1ccco1 (stereo not given)	?	/	20µM*	12µM*	?	3%
O=C(NCCS(=O)(=O)c1ccc(Cl)cc1)c1ccc(F)cc1	13%	4%	?	21µM*	-2%	-15%
COc1ccc(-c2nc3c(c4c2C[C@H](c2ccccc2)OC4)CN(S(=O)(=O)c2ccc(C)cc2)CC3)c(C)c1	-3%	/	/	/	/	/
CC1Cc2ccccc2N1C(=O)CSc1nnc(-c2ccccc2Cl)o1 (stereo not given)	/	7%[59 µM]	1%	/	3%	56%
O=C(CSc1nc2[nH]ncc2c(=O)[nH]1)Nc1ccc(Cl)cc1	/	-6%	-14%	2%	-4%	24%
CCOC(=O)C(N)CSC1CC(=O)N(c2ccc(OCC)cc2)C1=O (stereo not given)	-7%	?	-10%	-3%	0%	48%
COc1ccc(NC(=S)NC(NC(=O)c2cccc3ccccc23)C(Cl)(Cl)Cl)c([N+](=O)[O-])c1 (stereo not given)	-2%	45µM*	?	-6%	?	-21%
O=C(O)c1cnn2c(C(F)(F)F)cc(-c3ccco3)nc12	4%	50µM*	20µM*	-4%	-32%	20%
